Reference: PubChem BioAssay AID431 (Sanford-Burnham Center for Chemical Genomics, 2006)
The whole screen tested about 63,000 compounds, of which about 1,100 (1.7%) were called active. The entries come from a sample that favours actives as a whole. Measured potencies and affinities stand elsewhere. A number with no mark means an inactive call.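 Rule for the calls: active = compounds whose percent cytotoxicity in the single-dose primary screen, scaled between solvent and toxic-drug controls, exceeds 50; inactive = the rest.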

assay: viability loss of HPDE-C7K cells – cell-based, fluorescence, HTS, primary screen (AID 431); details: HPDE-C7K KRASV12 cells, Alamar Blue viability, 48 h; at 10 µM; active compounds read high;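 note: 0% = DMSO solvent wells and 100% = doxorubicin-treated wells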

Row | SMILES | cytotoxicity
1 | CC(C)CN(CC(C)C)S(=O)(=O)N1CCC(C(=O)NCCN2CCOCC2)CC1 | -24.9%
2 | Cc1nnc2n1N=CC=C(C(C)(C)C)S2 | -17.2%
3 | Cc1c(C(=O)N2CCN(C)CC2)oc2c1C(=O)CC(C)(C)C2 | -40.9%
4 | CC(C)c1ccc(NC(=O)c2cnn(-c3ccccc3)c2NC(=O)c2ccco2)cc1 | 0.3%
5 | CCC(=O)NCCC(c1ccco1)c1ccccc1OC (configuration not stated) | -5.9%
6 | CCOC(=O)CSC1=C(C#N)C(c2sccc2C)CC(=O)N1 (configuration not stated) | 52% (active)
7 | CCCCCN=Cc1c(C)[nH]n(-c2nc3ccccc3s2)c1=O | 13.1%
8 | O=C(CSc1nnc(-c2ccco2)o1)N1CCOCC1 | -5.8%
9 | COC(=O)c1nnn(-c2nc(N3CCCCC3)nc(N3CCCCC3)n2)c1C | -3.1%
10 | Cc1ccc(Oc2ccc(NC(=O)c3ccco3)cc2)cc1 | 84.2% (active)
11 | Cc1ccc(-c2cc(-c3ccccc3Cl)[nH]n2)c(O)c1 | 59.5% (active)
12 | COc1ccccc1N1CCN(Cc2ccc(OC)c(OC)c2OC)CC1 | -15.5%
13 | CC(=O)Nc1ccc(NC2=CC(=O)CC(C)(C)C2)cc1 | -3%
14 | Cc1cccc(NC(=O)CSc2nnc(-c3ccccc3)n2N)c1 | 1%
15 | O=C(OC1CCCCC1)c1ccc(NC(=O)c2ccco2)cc1 | 74.9% (active)
16 | O=C(O)c1ccc(CSc2n[nH]c(-c3ccco3)n2)cc1 | -2.9%
17 | Cn1c(=O)c2[nH]cnc2n(-c2ccccc2)c1=O | -4.3%
18 | N#CC1=C(N)SC(N)=C(C#N)C1CCC1CCCCC1 | 35.2%
19 | CN1CCN(c2ncnc3c2[nH]c2ccc(F)cc23)CC1 | 5.5%
20 | CCOc1cc(C2C(C#N)=C(N)OC3CCCC(=O)C32)ccc1OCCN1CCOCC1 (configuration not stated) | -27%
21 | CCOC(=O)C1=C(N)n2c(s/c(=C\c3cccnc3)c2=O)=C(C(=O)OCC)C1c1cccnc1 (configuration not stated) | -18.8%
22 | CCSc1nc2sc3c(c2c2nnc(SCC(=O)NCc4ccco4)n12)CCCC3 | 8.1%
23 | CC(C)(C)OC(=O)NCCc1nnc(SCC(=O)c2ccc(Cl)cc2)o1 | 3.8%
24 | Cc1[nH]c(=O)[nH]c1CN1CCCCC1 | -10.3%
25 | O=C(CSc1ncn(-c2ccccc2)n1)Nc1nc2ccccc2s1 | -3.6%

Row | SMILES | cytotoxicity
26 | O=C1Nc2ccccc2C12OCC(COc1ccc(Cl)cc1)O2 (configuration not stated) | 36.3%
27 | CC1CCCN(CCCNC(=O)c2coc3nc4ccccc4nc23)C1 (configuration not stated) | 9.2%
28 | COc1cccc(S(=O)(=O)Nc2ccc(C(=O)NCc3ccco3)cc2)c1 | -28.4%
29 | O=C(CN1CCCCC1)Nc1ccccc1NC(=O)CN1CCCCC1 | -8.2%
30 | COc1ccc2noc3c2c1C(=O)c1ccccc1-3 | 72.7% (active)
31 | CCOC(=O)CSC1=C(C#N)C(c2ccc(F)cc2)C(C(C)=O)=C(C)N1 (configuration not stated) | -0.1%
32 | COC(=O)c1[nH]c(C)c(/C(O)=C2\C(=O)C(=O)N(CCN(C)C)C2c2cc(OC)ccc2OC)c1C (configuration not stated) | -7.9%
33 | Cc1cc(NC(=O)c2cc(-c3cccnc3)nc3c(C)c(C)ccc23)no1 | 8.8%
34 | O=C(c1cc(Cl)ccc1Cl)N1CCN(c2ccccn2)CC1 | 1.5%
35 | CSCCOC(=O)c1[nH]c2c(c1C)C(=O)CC(c1ccco1)C2 (configuration not stated) | 59.3% (active)
36 | O=C(Nc1ccc2nc[nH]c2c1)c1ccco1 | 16.9%
37 | CN1CCN(CCCNC(=O)c2cc3c(-c4ccc(Cl)cc4)nn(C)c3s2)CC1 | 3.3%
38 | O=C(Cn1c(CO)nc2ccccc21)Nc1cc(C(F)(F)F)ccc1N1CCOCC1 | -13.4%
39 | C=CCN(CC=C)S(=O)(=O)c1ccc2nsnc2c1 | -22.3%
40 | Cc1nnc(C)n1/N=C/C=C/c1ccccc1 | -40%
41 | CCCC(C(=O)NCc1ccc(OC)cc1)N(Cc1ccco1)C(=O)c1snc(C(N)=O)c1N (configuration not stated) | -4%
42 | CC(C)NC(=O)c1ccccc1-c1nc(-c2ccccc2Cl)no1 | 6%
43 | CC1Cn2c(nnc2-c2cccc(N)c2)S1 (configuration not stated) | -6.4%
44 | C=CCn1c(N)c(C(=O)NCc2ccco2)sc1=S | 7.1%
45 | c1cncc(C(c2nnnn2C2CCCC2)N2CCCC2)c1 (configuration not stated) | 6%
46 | Nc1c(C(=O)OCC2CCCO2)c2nc3ccccc3nc2n1C1CCCCC1 (configuration not stated) | -9.6%
47 | CC(=O)C1=C(C)NC(SCC(=O)c2ccccc2)=C(C#N)C1CC(C)C (configuration not stated) | 3.7%
48 | O=C(NCc1ccccn1)C1CCCN(S(=O)(=O)c2ccc(Br)cc2)C1 (configuration not stated) | -8.1%
49 | CCCCCOC(=O)c1[nH]c2c(c1C)C(=O)CC(c1ccco1)C2 (configuration not stated) | 51.4% (active)
50 | CC1(C)CC(=O)C(C=Nc2cccnc2)=C(O)C1 | 7.1%

Row | SMILES | cytotoxicity
51 | CCCc1cc(C(=O)Nc2ccc(C)cc2)no1 | -1.5%
52 | Cc1nc(Sc2nnnn2C)c2c3c(sc2n1)CCC3 | 68.5% (active)
53 | COc1cc(C(=O)Nc2cccc(-c3nc4cc(C)ccc4o3)c2C)cc(OC)c1OC | 14.3%
54 | O=C(O)C1CCCCC1C(=O)Nc1ccc(Cl)cc1Cl (configuration not stated) | -0.5%
55 | Cc1ccc(NC(=O)CCNS(=O)(=O)c2ccc3c(c2)oc(=O)n3C)cc1 | -10.2%
56 | CCCCC(=O)Nc1cccc2c1C(=O)N(c1ccccc1)C2=O | -0.9%
57 | COc1ccc(C(=O)OC(C)CN2CCOCC2)cc1OC (configuration not stated) | -10%
58 | COc1ccc(N=C2SC(C(=O)Nc3ccc4c(c3)OCO4)CC(=O)N2C)cc1 (configuration not stated) | -25%
59 | O=CNC1CCCc2c1[nH]c1ccc(Cl)cc21 (configuration not stated) | 12.8%
60 | O=C(c1ccc(Cl)cc1)N1CCCOC1 | 0.8%
61 | Cc1cc(C)nc(N2CCC(C(=O)NC3CCCCCC3)CC2)n1 | -1.8%
62 | CCc1nc(N2CCN(C(=O)c3ccccc3)CC2)c(C#N)c2c1COC(C)(C)C2 | 5.9%
63 | COc1nc(-c2ccccc2)ccc1-c1noc(-c2ccco2)n1 | -3%
64 | CCOC(=O)c1[nH]c2ccc(F)cc2c1NC(=O)CN1CCc2cc(OC)c(OC)cc2C1 | -3.4%
65 | CC(C)CCOc1cccc(OCC(=O)N(C)C2CCS(=O)(=O)C2)c1 (configuration not stated) | 4.8%
66 | CC(C)(C)c1ccc(C(=O)CCCSC2=C(C#N)C(c3ccco3)C3=C(CCCC3=O)N2)cc1 (configuration not stated) | 18.5%
67 | COc1cccc(-c2nn(-c3ccccc3)cc2CO)c1 | 7.7%
68 | CCOC(=O)C1C(C)N=C2SCC(=O)N2C1c1cccc(Br)c1 (configuration not stated) | -13%
69 | N#Cc1ccc(NC(=O)Nc2ccc(Cl)cc2)cc1 | 67.5% (active)
70 | Cc1cc(/C=N\O)c(C)n1-c1ccncc1 | 3.4%
71 | Cc1csc(NC(=O)CSc2nc(C)cs2)n1 | 6.5%
72 | CCOC(=O)C1=C(C)Nc2nnnn2C1c1cccc(OC)c1OC (configuration not stated) | -16.1%
73 | CCOc1cccc(C(=O)Nc2ccc(N(CC)CC)cc2)c1 | 87.5% (active)
74 | CN(C)CCCNc1ncnc2c1cnn2-c1ccccc1 | 0.7%
75 | Nn1c(Nc2ccccc2)nc2sc3c(c2c1=O)CCC3 | 61.4% (active)

Row | SMILES | cytotoxicity
76 | CCOc1ccccc1-c1nnc(SCC(=O)Nc2ccccc2)o1 | -17.6%
77 | COc1ccc(C2C3=C(CC(c4ccco4)CC3=O)Nc3ccccc3N2C(C)=O)cc1 (configuration not stated) | -5.9%
78 | COc1ccccc1NC(=O)Cc1noc(CSc2cc(C)c3ccccc3n2)n1 | -4.4%
79 | COc1cccc(C2=CC(c3ccccc3)n3nnnc3N2)c1 (configuration not stated) | 43.2%
80 | COc1ccc(C2=CC(c3c(C)nn(-c4ccccc4)c3Cl)n3nnnc3N2)cc1OC (configuration not stated) | 84.4% (active)
81 | COc1cc(C(=O)Nc2nc3ccccc3[nH]2)cc(OC)c1OC | -19.5%
82 | Oc1ccc(CN2CCN(Cc3ccccc3)CC2)c2cccnc12 | 6.1%
83 | CCOc1cc(CNc2ncnc3nc[nH]c23)ccc1OC | 6.5%
84 | NC(=O)c1c(NC(=O)c2cccs2)sc2c1CCCCCC2 | 57.6% (active)
85 | CCOC(=O)c1sc(NC(=O)c2ccc(CC)s2)nc1C | 4.6%
86 | CCc1nc(SCC(=O)c2ccc(C)c(C)c2)n[nH]1 | -2.5%
87 | COc1ccc(Nc2nc(-c3sc(N)nc3C)cs2)cc1 | 58% (active)
88 | OC(CCN1CCCC1)(c1ccccc1)C1CCCCC1 (configuration not stated) | 28.9%
89 | COc1cc2c(=O)n(-c3ccc(C)cc3)c(=O)n(CC(=O)c3ccc4c(c3)OCO4)c2cc1OC | 2.3%
90 | O=C(NCCc1ccccc1)c1cnn2c(C(F)F)cc(C3CC3)nc12 | 6.9%
91 | Cc1ccc2c(CC(=O)NCc3ccco3)coc2c1C | 73.2% (active)
92 | CN(C)CC(=O)Nc1cc(C(F)(F)F)ccc1Cl | -7.9%
93 | Cc1ccc(-c2nc3cccnc3o2)cc1NC(=O)COc1ccc(Cl)cc1C | 0.4%
94 | COc1cccc(NC(=O)C2CCN(c3ncccn3)CC2)c1 | 3%
95 | COc1ccc(C/C(O)=C(\C#N)c2nc3ccccc3s2)cc1 | 46.6%
96 | CCCCOc1ccccc1NC(=O)Cn1c(-c2nonc2N)nc2ccccc21 | 42.3%
97 | N#Cc1c(NCCCO)nc(-c2ccccc2)c2c1CCCC2 | 20.2%
